Source: PubChem BioAssay AID1159580 (chemical genetic matrix, 2015)
Among all 5,500 compounds or so, about 2,000 (36%) were called active. About 18% were inconclusive and are not listed. Rule as the data show it: active = normalized growth mostly below about 0.91 (no sharp cut-off); inconclusive = no clear call, values can overlap the other calls; inactive = mostly above about 0.92. The list shows a part of the results.

Assay: chemical genetic growth profiling, strain panel (AID 1159580);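 also: tested at 20 µM; growth read once vehicle control cultures reached saturation at 30 °C; 1 = growth at the plate median or of vehicle wells; lower values mean less growth of the strain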
Conditions: growth OD
[1] = S. cerevisiae deletion strains, locus YAR019C, strain CDC15, active compounds read low
[2] = S. cerevisiae deletion strains, locus YBL105C, strain PKC1, active compounds read low
[3] = S. cerevisiae deletion strains, locus YBR135W, strain CKS1, active compounds read low
[4] = S. cerevisiae deletion strains, locus YBR136W, strain MEC1, active compounds read low
[5] = S. cerevisiae deletion strains, locus YBR160W, strain CDC28, active compounds read low
[6] = S. cerevisiae deletion strains, locus YDL017W, strain CDC7, active compounds read low
[7] = S. cerevisiae deletion strains, locus YDL028C, strain MPS1, active compounds read low
[8] = S. cerevisiae deletion strains, locus YDL101C, strain DUN1, active compounds read low
[9] = S. cerevisiae deletion strains, locus YDL108W, strain KIN28, active compounds read low
[10] = S. cerevisiae deletion strains, locus YDL132W, strain cdc53, active compounds read low
[11] = S. cerevisiae deletion strains, locus YDL214C, strain PRR2, active compounds read low
[12] = S. cerevisiae deletion strains, locus YDR052C, strain DBF4, active compounds read low
[13] = S. cerevisiae deletion strains, locus YDR054C, strain cdc34, active compounds read low
[14] = S. cerevisiae deletion strains, locus YDR226W, strain ADK1, active compounds read low
[15] = S. cerevisiae deletion strains, locus YDR477W, strain SNF1, active compounds read low
[16] = S. cerevisiae deletion strains, locus YER123W, strain YCK3, active compounds read low
[17] = S. cerevisiae deletion strains, locus YER133W, strain GLC7, active compounds read low
[18] = S. cerevisiae deletion strains, locus YFL009W, strain cdc4, active compounds read low
[19] = S. cerevisiae deletion strains, locus YFL029C, strain CAK1, active compounds read low
[20] = S. cerevisiae deletion strains, locus YFR003C, strain YPI1, active compounds read low
[21] = S. cerevisiae deletion strains, locus YFR019W, strain FAB1, active compounds read low
[22] = S. cerevisiae deletion strains, locus YFR028C, strain CDC14, active compounds read low
[23] = S. cerevisiae deletion strains, locus YGR040W, strain KSS1, active compounds read low
[24] = S. cerevisiae deletion strains, locus YGR052W, strain FMP48, active compounds read low
[25] = S. cerevisiae deletion strains, locus YGR092W, strain DBF2, active compounds read low
[26] = S. cerevisiae deletion strains, locus YHR030C, strain SLT2, active compounds read low
[27] = S. cerevisiae deletion strains, locus YHR079C, strain IRE1, active compounds read low
[28] = S. cerevisiae deletion strains, locus YHR082C, strain KSP1, active compounds read low
[29] = S. cerevisiae deletion strains, locus YHR205W, strain SCH9, active compounds read low
[30] = S. cerevisiae deletion strains, locus YIL147C, strain SLN1, active compounds read low
[31] = S. cerevisiae deletion strains, locus YJL095W, strain BCK1, active compounds read low
[32] = S. cerevisiae deletion strains, locus YJL128C, strain PBS2, active compounds read low
[33] = S. cerevisiae deletion strains, locus YJL157C, strain FAR1, active compounds read low
[34] = S. cerevisiae deletion strains, locus YJR016C, strain ILV3, active compounds read low
[35] = S. cerevisiae deletion strains, locus YJR066W, strain TOR1 (second series), active compounds read low
[36] = S. cerevisiae deletion strains, locus YJR066W, strain TOR1, active compounds read low
[37] = S. cerevisiae deletion strains, locus YKL048C, strain ELM1, active compounds read low
[38] = S. cerevisiae deletion strains, locus YKL067W, strain YNK1, active compounds read low
[39] = S. cerevisiae deletion strains, locus YKL101W, strain HSL1, active compounds read low
[40] = S. cerevisiae deletion strains, locus YKL193C, strain SDS22, active compounds read low
[41] = S. cerevisiae deletion strains, locus YKL203C, strain TOR2, active compounds read low
[42] = S. cerevisiae deletion strains, locus YLR113W, strain HOG1, active compounds read low
[43] = S. cerevisiae deletion strains, locus YLR133W, strain CKI1, active compounds read low
[44] = S. cerevisiae deletion strains, locus YLR403W, strain SFP1, active compounds read low
[45] = S. cerevisiae deletion strains, locus YML070W, strain DAK1, active compounds read low
[46] = S. cerevisiae deletion strains, locus YMR001C, strain CDC5, active compounds read low
[47] = S. cerevisiae deletion strains, locus YMR205C, strain PFK2 (second series), active compounds read low
[48] = S. cerevisiae deletion strains, locus YMR277W, strain FCP1, active compounds read low
[49] = S. cerevisiae deletion strains, locus YNL006W, strain LST8, active compounds read low
[50] = S. cerevisiae deletion strains, locus YNL020C, strain ARK1, active compounds read low
[51] = S. cerevisiae deletion strains, locus YNL161W, strain CBK1, active compounds read low
[52] = S. cerevisiae deletion strains, locus YNL183C, strain NPR1, active compounds read low
[53] = S. cerevisiae deletion strains, locus YNL207W, strain RIO2, active compounds read low
[54] = S. cerevisiae deletion strains, locus YNL222W, strain SSU72, active compounds read low
[55] = S. cerevisiae deletion strains, locus YNL307C, strain MCK1 (second series), active compounds read low
[56] = S. cerevisiae deletion strains, locus YOL078W, strain AVO1, active compounds read low
[57] = S. cerevisiae deletion strains, locus YOL136C, strain PFK27, active compounds read low
[58] = S. cerevisiae deletion strains, locus YOR061W, strain CKA2, active compounds read low
[59] = S. cerevisiae deletion strains, locus YOR119C, strain RIO1, active compounds read low
[60] = S. cerevisiae deletion strains, locus YOR231W, strain MKK1, active compounds read low
[61] = S. cerevisiae deletion strains, locus YOR329C, strain SCD5, active compounds read low
[62] = S. cerevisiae deletion strains, locus YPL031C, strain PHO85, active compounds read low
[63] = S. cerevisiae deletion strains, locus YPL153C, strain RAD53, active compounds read low
[64] = S. cerevisiae deletion strains, locus YPL204W, strain HRR25, active compounds read low
[65] = S. cerevisiae deletion strains, locus YPL209C, strain IPL1, active compounds read low
[66] = S. cerevisiae deletion strains, locus YPL256C, strain CLN2, active compounds read low
[67] = S. cerevisiae deletion strains, locus YPR025C, strain CCL1, active compounds read low
[68] = S. cerevisiae deletion strains, locus YPR106W, strain ISR1, active compounds read low
[69] = S. cerevisiae deletion strains, locus YPR111W, strain DBF20, active compounds read low
[70] = S. cerevisiae deletion strains, strain NNK1, active compounds read low
[71] = S. cerevisiae deletion strains, strain TSCII, active compounds read low
[72] = S. cerevisiae deletion strains, locus YAL013W, strain DEP1, active compounds read low
[73] = S. cerevisiae deletion strains, locus YBR229C, strain ROT2, active compounds read low
[74] = S. cerevisiae deletion strains, locus YDL134C, strain PPH21, active compounds read low
[75] = S. cerevisiae deletion strains, locus YDR150W, strain NUM1, active compounds read low
[76] = S. cerevisiae deletion strains, locus YEL061C, strain CIN8, active compounds read low
[77] = S. cerevisiae deletion strains, locus YGR078C, strain PAC10, active compounds read low
[78] = S. cerevisiae deletion strains, locus YHR087W, strain rtc3, active compounds read low
[79] = S. cerevisiae deletion strains, locus YJR043C, strain POL32, active compounds read low
[80] = S. cerevisiae deletion strains, locus YJR075W, strain HOC1, active compounds read low
[81] = S. cerevisiae deletion strains, locus YLR039C, strain RIC1, active compounds read low
[82] = S. cerevisiae deletion strains, locus YLR058C, strain SHM2 (second series), active compounds read low
[83] = S. cerevisiae deletion strains, locus YLR085C, strain ARP6, active compounds read low
[84] = S. cerevisiae deletion strains, locus YLR262C, strain YPT6, active compounds read low
[85] = S. cerevisiae deletion strains, locus YML094W, strain GIM5, active compounds read low
[86] = S. cerevisiae deletion strains, locus YMR219W, strain ESC1, active compounds read low
[87] = S. cerevisiae deletion strains, locus YMR263W, strain SAP30, active compounds read low
[88] = S. cerevisiae deletion strains, locus YNL153C, strain GIM3, active compounds read low
[89] = S. cerevisiae deletion strains, locus YNL298W, strain CLA4 (second series), active compounds read low
[90] = S. cerevisiae deletion strains, locus YNL322C, strain KRE1, active compounds read low
[91] = S. cerevisiae deletion strains, locus YNR030W, strain Alg12, active compounds read low
[92] = S. cerevisiae deletion strains, locus YPL055C, strain LGE1, active compounds read low
[93] = S. cerevisiae deletion strains, locus YPL241C, strain CIN2, active compounds read low
[94] = S. cerevisiae deletion strains, locus YPR135W, strain CTF4, active compounds read low
[95] = S. cerevisiae strains, strain wild type, active compounds read low

Measured: normalized growth

COc1ccc(Br)c(C(=O)/C(C#N)=C/c2cccs2)c1
active: [1] 0.765 | [8] 0.676 | [10] 0.871 | [11] 0.221 | [13] 0.696 | [15] 0.197 | [16] 0.122 | [17] 0.187 | [18] 0.861 | [19] 0.724 | [21] 0.149 | [23] 0.229 | [24] 0.205 | [25] 0.178 | [26] 0.125 | [27] 0.132 | [28] 0.15 | [29] 0.0479 | [31] 0.146 | [33] 0.181 | [35] 0.252 | [36] 0.146 | [37] 0.234 | [38] 0.262 | [39] 0.307 | [40] 0.787 | [41] 0.2 | [42] 0.23 | [43] 0.224 | [44] 0.081 | [45] 0.177 | [47] 0.287 | [48] 0.814 | [49] 0.875 | [50] 0.22 | [51] 0.836 | [52] 0.151 | [54] 0.861 | [55] 0.169 | [56] 0.722 | [57] 0.139 | [58] 0.344 | [59] 0.249 | [60] 0.187 | [62] 0.179 | [63] 0.198 | [64] 0.189 | [66] 0.16 | [68] 0.886 | [70] 0.676 | [71] 0.736
inactive: [2] 0.94 | [3] 0.903 | [4] 0.922 | [5] 0.921 | [6] 0.921 | [7] 0.909 | [9] 0.904 | [12] 0.929 | [14] 0.908 | [20] 0.918 | [22] 0.913 | [30] 0.919 | [32] 0.874 | [34] 0.915 | [46] 0.921 | [53] 0.917 | [61] 0.929 | [65] 0.926 | [67] 0.914 | [69] 0.935

COc1ccc(OC)c(CNC(=O)Cc2cccs2)c1
inactive: [72] 1.01 | [73] 1.03 | S. cerevisiae deletion strains, locus YCL061C, strain MRC1, active compounds read low 1.03 | [8] 1.05 | [74] 0.997 | [75] 0.993 | [76] 0.995 | [77] 1.04 | [26] 1.04 | [78] 0.952 | [79] 1.03 | [80] 0.998 | [81] 1.04 | [82] 0.988 | [83] 0.994 | [84] 1.01 | [85] 0.962 | [86] 0.996 | [87] 1.01 | [88] 1.03 | [89] 1 | [90] 1 | [91] 1 | [92] 0.961 | [93] 0.983 | [94] 1.06 | [95] 1.01

Cc1ccc(NC(=O)CC#N)c(C)c1
inactive: [72] 1.01 | [73] 1 | [8] 0.979 | [74] 1.01 | [75] 0.895 | [76] 1.03 | [77] 1.01 | S. cerevisiae deletion strains, locus YGR229C, strain SMI1, active compounds read low 0.986 | [26] 0.959 | [78] 0.995 | [79] 0.96 | [80] 1.04 | S. cerevisiae deletion strains, locus YKL190W, strain CNB1, active compounds read low 0.998 | [81] 0.974 | [82] 1 | [83] 1.05 | [84] 0.973 | [85] 1.04 | [86] 1.02 | [87] 0.998 | S. cerevisiae deletion strains, locus YMR307W, strain GAS1, active compounds read low 1.03 | [88] 1.01 | [89] 0.988 | [90] 1.01 | [91] 1.02 | S. cerevisiae deletion strains, locus YOL006C, strain TOP1, active compounds read low 0.951 | [92] 1.1 | [93] 1.03 | [94] 1.01 | [95] 0.976

O=C(Nc1ccc(SC(F)(F)F)cc1)Nc1ccc(Oc2cccc(C(F)(F)F)c2)nc1
inactive: [1] 0.995 | [2] 0.989 | [3] 0.992 | [4] 0.987 | [5] 0.992 | [6] 0.996 | [7] 0.988 | [8] 0.997 | [9] 0.993 | [10] 0.995 | [11] 0.941 | [12] 0.996 | [13] 0.994 | [14] 0.987 | [15] 0.982 | [16] 0.949 | [17] 0.95 | [18] 0.988 | [19] 0.996 | [20] 0.991 | [21] 0.921 | [22] 0.999 | [23] 0.975 | [24] 0.973 | [25] 0.995 | [27] 0.883 | [28] 1.05 | [29] 0.957 | [30] 0.994 | [31] 0.975 | [32] 0.946 | [33] 0.937 | [34] 1 | [35] 1.02 | [36] 1.02 | [37] 0.972 | [38] 0.956 | [39] 0.949 | [40] 1 | [41] 0.991 | [42] 0.873 | [43] 0.954 | [44] 0.977 | [45] 0.964 | [46] 0.996 | [47] 0.974 | [48] 0.996 | [49] 0.989 | [50] 0.947 | [51] 0.984 | [52] 1.01 | [53] 0.996 | [54] 0.991 | [55] 0.884 | [56] 1 | [57] 0.907 | [58] 0.983 | [59] 1.03 | [60] 0.958 | [61] 0.984 | [62] 0.97 | [63] 0.99 | [64] 0.958 | [65] 0.992 | [66] 0.897 | [67] 0.988 | [68] 0.992 | [69] 0.972 | [70] 0.999 | [71] 1
active: [26] 0.769
